Out of some 96,000 compounds screened, about 20,000 (21%) were called active.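 Rule for the calls: active = CYP2C19 inhibition above a set limit at 5 µM in the primary screen (cut at about 50% in these data); inactive = the rest.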 A selection follows.

This passage reports inhibition results from PubChem BioAssay AID778 (Sanford-Burnham Center for Chemical Genomics, 2007).

Chain of Cytochrome P450 2C19 (Homo sapiens) (P33261 whole entry, looked up): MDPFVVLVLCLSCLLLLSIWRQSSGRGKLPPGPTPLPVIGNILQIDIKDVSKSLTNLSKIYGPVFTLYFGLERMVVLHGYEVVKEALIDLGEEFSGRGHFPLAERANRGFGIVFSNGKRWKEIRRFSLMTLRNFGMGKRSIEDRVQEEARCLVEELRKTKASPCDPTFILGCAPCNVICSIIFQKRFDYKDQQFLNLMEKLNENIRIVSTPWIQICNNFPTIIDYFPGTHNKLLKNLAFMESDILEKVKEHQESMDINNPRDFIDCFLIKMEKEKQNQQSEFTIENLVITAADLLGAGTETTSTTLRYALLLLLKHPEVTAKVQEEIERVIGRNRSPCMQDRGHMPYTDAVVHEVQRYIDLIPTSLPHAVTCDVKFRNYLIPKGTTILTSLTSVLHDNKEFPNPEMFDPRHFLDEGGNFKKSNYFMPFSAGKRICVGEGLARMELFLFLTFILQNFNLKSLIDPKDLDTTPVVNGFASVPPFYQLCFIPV

The assay concerns the target Cytochrome P450 2C19 (Homo sapiens) (UniProt P33261). Kind of assay: blockers of cytochrome P450 2C19 activity – biochemical, luminescence, ADME assay, primary screen (AID 778).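 Note: plate controls were negative control wells for no effect and 2.5 mM tranylcypromine positive control for full effect.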 Particulars: CYP2C19 Supersomes, luciferin-H EGE luminescence, 30 min; at 5 µM; hits give high values.
Regarding `CCCNC(=O)CN(Cc1ccccc1F)S(=O)(=O)c1ccc(C)cc1`, the inhibition (usually the relative decrease from the control value, in per cent) is 64.4% (active). As for `COc1ccc(Cl)cc1C(=O)NCC#N`, the inhibition was -3.6% (inactive). Turning to `COC(=O)c1ccc(NC(=O)Nc2ccc(C)cc2)cc1`, the inhibition is 2.9% (inactive). Regarding `Nn1c(SCC(=O)NC2CCCC2)nnc1-c1ccccc1F`, the inhibition was 21.3% (inactive). As for `Cc1cc(C)c([N+](=O)[O-])cc1-c1ccc(/C=N/NC(=O)c2nonc2N)o1`, the inhibition was 3.8% (inactive). As for `CC(C)c1cc(C(=O)O)n[nH]1`, the inhibition was -11.8% (inactive).

Regarding `O=C(O)c1cc(S(=O)(=O)N2CCCCCC2)c(Cl)cc1Cl`, the inhibition was 0% (inactive). As to `O=C(Nc1ccccc1N1CCN(C(=O)c2ccccc2)CC1)c1ccc2c(c1)OCO2`, the inhibition was 67% (active). For `CCSC1=C(C#N)C(=O)n2c1cc1c2CCCC1`, the inhibition is 10.1% (inactive). Turning to `COc1c(Br)cc2c(C)c(C(=O)N3CCOCC3)oc2c1Br`, the inhibition was 33.1% (inactive). For the molecule `O=C(N/N=C/c1ccsc1)c1cc(O)cc(O)c1`, the inhibition is 7% (inactive). As for `CCOc1ncccc1C(=O)OCc1cn2cc(Cl)ccc2n1`, the inhibition was 62.6% (active). The value for `NS(=O)(=O)c1ccc(Nc2nc(-c3ccccc3)cs2)cc1` was 28.5% (inactive). The result for `COc1cccc(-c2cc3nc4c(c(N5CCC6(CC5)OCCO6)n3n2)CCCC4)c1` reads 24.8% (inactive); that for `Cc1ccc(-n2c(N)c(C(=O)N3CCOCC3)sc2=S)c(C)c1`, 20.4% (inactive); that for `Cn1c(C(=O)NCCCN2CCN(c3cccc(Cl)c3)CC2)cc2c(=O)n(C)c3ccccc3c21`, 18% (inactive).

`COC(=O)c1ccccc1NC(=O)Cn1nc(C(F)(F)F)c2c1CCC2`: the inhibition is 36.4% (inactive).

In the case of `CCCCCCc1cc2cc(-c3nnc(-c4ccccc4)o3)c(=O)oc2cc1O`, the inhibition is 27.4% (inactive). Consider `CC(C)c1ccc(NC(=O)CCN2C(=O)c3ccc([N+](=O)[O-])cc3C2=O)cc1`, for which the inhibition is 8.5% (inactive). The value for `COc1ccc(C2C(C(C)=O)=C(O)C(=O)N2c2nccs2)cc1` (configuration not stated) was -17% (inactive); that for `O=C(Nc1cnn(Cc2ccc(Cl)cc2)c1)C1CCCC1` was 84.8% (active). On to `CC(=O)CCS(=O)(=O)c1ccc(C)c(C)c1`, for which the inhibition is 35.1% (inactive).

On to `COc1ccc(OCC(=O)NCCc2ccc(S(N)(=O)=O)cc2)cc1`, for which the inhibition was 19.4% (inactive). Take `CCC(Sc1nncn1C)C(=O)Nc1nnc(-c2ccc(Cl)cc2)s1` (configuration not stated): the inhibition was 17.4% (inactive).

With `Fc1ccc(-n2c(Cc3ccccc3)nnc2SCc2nc(-c3ccc(Cl)cc3)no2)cc1`, the inhibition was 80% (active). For the molecule `CCNC(=O)N1CCNC(=O)C1CC(=O)Nc1ccc(C(=O)OCC)cc1` (configuration not stated), the inhibition is 3.6% (inactive). The result for `CCOC(=O)Cn1c(N)c(C(=O)OC)sc1=S` reads 26.8% (inactive).
